About 3,900 (1.3%) of roughly 310,000 compounds were called active.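 The calls were made as follows: active = compounds whose thallium flux B-score, printed positive for inhibition, exceeds three library SD while starting fluorescence stays within three; inactive = the rest.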 Only a selection was taken, and actives are over-represented in it overall.

The target of this experiment is Potassium voltage-gated channel subfamily KQT member 1 (Homo sapiens) (UniProt P51787). As to the kind of experiment: KCNQ1 potassium current blockers – cell-based, thallium flux, high-throughput, primary screen (AID 2642).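 Also: channel opened by potassium depolarization with thallium stimulus after 20 min compound exposure.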 As to conditions: CHO-K1 KCNQ1, FluxOR thallium flux fluorescence, at 10 µM; stronger effect = higher value.
Chain of Potassium voltage-gated channel subfamily KQT member 1 (Homo sapiens) (P51787 whole entry, looked up): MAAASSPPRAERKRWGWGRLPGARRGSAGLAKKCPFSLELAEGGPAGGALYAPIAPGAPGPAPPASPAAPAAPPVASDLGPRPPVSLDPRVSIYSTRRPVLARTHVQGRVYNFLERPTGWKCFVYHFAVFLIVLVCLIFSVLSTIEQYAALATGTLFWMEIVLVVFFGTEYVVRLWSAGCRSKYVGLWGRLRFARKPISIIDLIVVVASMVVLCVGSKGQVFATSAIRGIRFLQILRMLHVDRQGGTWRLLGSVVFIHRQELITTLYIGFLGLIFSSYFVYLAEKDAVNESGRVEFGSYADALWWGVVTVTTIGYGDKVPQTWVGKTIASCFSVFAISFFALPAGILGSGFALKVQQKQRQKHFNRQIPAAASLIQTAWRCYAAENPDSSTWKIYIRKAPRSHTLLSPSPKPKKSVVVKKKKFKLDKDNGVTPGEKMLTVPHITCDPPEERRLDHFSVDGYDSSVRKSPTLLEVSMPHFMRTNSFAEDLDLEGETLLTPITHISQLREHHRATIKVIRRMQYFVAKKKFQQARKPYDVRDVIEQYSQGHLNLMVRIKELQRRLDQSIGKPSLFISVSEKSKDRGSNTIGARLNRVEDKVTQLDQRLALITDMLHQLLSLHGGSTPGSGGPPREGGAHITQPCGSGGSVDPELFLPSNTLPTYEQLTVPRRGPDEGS
Take `Cn1nc(C(F)(F)F)cc1-c1ccc(/C=C(\C#N)C(=O)c2cccc(C(F)(F)F)c2)s1`: the B-score is 8 (active).
As for `Brc1ccccc1/C=N/Nc1nc2ccccc2o1`, the B-score entry was “inactive”.
For the compound `NC(=O)c1ncc(C(F)(F)F)cc1Oc1ccc(F)cc1`, the B-score entry is “inactive”.
Next, `O=C(NC1CCC(O)CC1)c1ccccc1OCc1ccc(F)cc1` (configuration not stated): “inactive”.
Consider `COc1ccc(-c2cc(C(=O)Nc3ccccc3O)c3ccccc3n2)cc1`, for which the B-score entry was “inactive”.
For `O=C(O)CCC(=O)NCc1ccc2[nH]c3c(c2c1)CCCC3` the value was “inactive”; for `COc1cccc(OCC(O)CNC(=O)c2oc3c(C)c(C)ccc3c2C)c1` (configuration not stated), “inactive”; for `CSc1ccccc1NC(=O)c1cc(C2CC2)on1`, “inactive”.
For the compound `CN(C)C(=O)c1ccc2c(c1)C1C3CCC(C3)C1C(c1ccccc1)N2` (configuration not stated), the B-score was 6 (active).
Regarding `COc1ccc(S(=O)(=O)N2CCCC(C(=O)NCCCn3ccnc3)C2)cc1OC` (configuration not stated), the B-score entry is “inactive”.
On to `FC(F)(F)c1cc(-c2cccs2)nc(NCc2ccco2)n1`, for which the B-score entry is “inactive”.
On to `COc1ccc(N(CC(=O)Nc2ccc(F)c(F)c2)S(=O)(=O)c2c(C)[nH]c(=O)[nH]c2=O)cc1`, for which the B-score result is “inactive”.
In the case of `CC1CCN(CCC(=O)Nc2ccccc2)CC1`, the B-score result is “inactive”.
On to `NC(=O)C1CCN(C(=O)CC2C(=O)NCCN2Cc2cccc(Oc3ccccc3)c2)CC1` (configuration not stated), for which the B-score result is “inactive”.
As to `COc1cccc(NC(=O)CN(C)C(C)C(=O)Nc2ccc(C#N)cc2)c1` (configuration not stated), the B-score entry was “inactive”.
Take `COc1ccc(C(=O)NC2CCCc3c2cnn3-c2cccc(C)c2C)c(OC)n1` (configuration not stated): the B-score is 11 (active).
Turning to `COc1ccc(C2CC(c3cccs3)=NN2c2ccccc2)cc1` (configuration not stated), the B-score result is “inactive”.
Next, `CCOc1ccc(S(=O)(=O)N2CCN(C(=S)NCC3CCCO3)CC2)cc1` (configuration not stated): “inactive”.
Regarding `CC(C)(C)NC(=O)CN(Cc1cccs1)C(=O)CNS(=O)(=O)c1ccccc1`, the B-score result is “inactive”.
On to `O=C(CCN1C(=O)c2ccccc2C1=O)Nc1ccncc1`, for which the B-score result was “inactive”.
With `FC(F)Oc1ccc(NC(=S)NCc2ccco2)cc1Cl`, the B-score was 7 (active).
Regarding `CCN1N=C(c2ccccc2)CCC1=O`, the B-score result is “inactive”.
For the compound `Cc1cccc(OCC(=O)Nc2ccc(NC(=O)c3ccco3)c(C)c2)c1`, the B-score result is “inactive”.
In the case of `COc1ccccc1N(C)S(=O)(=O)c1ccc(Cl)c(C(=O)Nc2ccncc2)c1`, the B-score entry was “inactive”.
For `COc1ccc(S(=O)(=O)NCCc2c[nH]c3ccccc23)cc1OC` the value was “inactive”; for `Cc1ccccc1OCC(=O)Nc1ccc2c(c1)ncn2C`, “inactive”; for `O=C(O)c1ccccc1NC(=O)c1ccccc1-c1ccccc1C(=O)O`, “inactive”.
For the compound `Cc1nc2c(C(=O)NCc3cccs3)cnn2c(C)c1Cc1ccc(F)cc1`, the B-score entry was “inactive”.
Turning to `O=c1c(-c2ccccc2)coc2c(CN3CCOCC3)c(O)ccc12`, the B-score entry was “inactive”.
For the compound `O=C(Cc1cccc2ccccc12)NNC(=O)Nc1ccc(Cl)cc1`, the B-score was 6 (active).
In the case of `CC(=O)NCC(=O)NC1CCCc2c1cnn2-c1ccccc1F` (configuration not stated), the B-score entry was “inactive”.
`Cc1ccc(S(=O)(=O)c2c(COC(=O)c3cccc(Cl)c3)c(-c3ccccc3)nn2C)cc1`: the B-score entry is “inactive”.
In the case of `O=C1CCN(Cc2ccccc2)CCN1[C@H](CSc1ccccc1)c1ccccc1`, the B-score result is “inactive”.
Take `NC(=O)[C@H]1CC2(CC(c3cccc(NC(=O)[C@H]4CCC(=O)N4)c3)=NO2)CN1C(=O)c1ccccc1C(=O)c1ccccc1` (some centres not stated): the B-score result is “inactive”.
In the case of `COc1ccc(/C=C2\CCCC3C2=NN(C(=O)c2scnc2C)C3c2ccc(OC)cc2)cc1` (configuration not stated), the B-score was 8 (active).
Consider `O=C(COC(=O)[C@H](Cc1ccccc1)NC(=O)c1cccs1)Nc1cc(F)ccc1F`, for which the B-score was 6 (active).
Regarding `O=S(=O)(NCc1ccc(Cl)cc1Cl)c1cccs1`, the B-score entry is “inactive”.
On to `CCN1CCN(CCNC(=O)c2ccc3c(c2)NC(=O)/C(=C\c2ccc(OC)c(OC)c2)S3)CC1`, for which the B-score result was “inactive”.
Regarding `CCC1C=C(c2ccccc2)C=CN=C1N(CC)CC` (configuration not stated), the B-score result is “inactive”.
`CCc1cc(C(=O)OC)c(NC(=O)CC2Sc3ccc(C(F)(F)F)cc3NC2=O)s1` (configuration not stated): the B-score result is “inactive”.
For `CCCOc1ccc(C(=O)C(CCC(CNCC)C(=O)c2ccc(OCCC)cc2)CNCC)cc1` (configuration not stated) the value was 6 (active); for `CN1CCN(CC(=O)Nc2cccc([N+](=O)[O-])c2)CC1`, “inactive”.
Take `CC1C(=O)Nc2ccc(S(=O)(=O)N3CCN(c4ccccc4F)CC3)cc2NC1=O` (configuration not stated): the B-score entry was “inactive”.
Turning to `CCOc1ccc(CCNC(=O)COC(=O)CCS(=O)(=O)c2ccc(C)cc2)cc1OCC`, the B-score result is “inactive”.
Next, `COc1ccc(C(=O)NC2CC(C)(C)Cc3c2cnn3-c2ccccc2C)o1` (configuration not stated): “inactive”; `O=C(OCC(=O)N(CCc1ccccc1)Cc1ccccc1)c1ccccc1[N+](=O)[O-]`: 6 (active).
With `Cc1ccccc1NC(=O)Nc1ccccc1N1CCCCC1`, the B-score entry was “inactive”.
Take `Cc1ccc(S(=O)(=O)Nc2ccc3ncccc3c2)cc1`: the B-score is 6 (active).
For `CCCCCCOc1ccc(OC(=O)c2cccnc2)cc1` the value was “inactive”; for `O=C1NC(=O)C(c2ccc(Cl)cc2)N1` (configuration not stated), “inactive”; for `CCCC(=O)N1CCN(c2nnc(-c3ccc(C)cc3)c3ccccc23)CC1`, 7 (active).
For `Oc1cccc(/C=N/Nc2ccc(Cl)nn2)c1O` the value was “inactive”; for `S=C(Nc1cccnc1)Nc1ccccn1`, “inactive”.
For the compound `COC(=O)CNS(=O)(=O)c1ccc(OC)cc1`, the B-score result is “inactive”.
As for `O=C(NCc1ccccc1Cl)C1CCN(S(=O)(=O)N2CCOCC2)CC1`, the B-score result is “inactive”.
For `Cc1ccc2nc(Nc3ccccc3)cc(C)c2c1`, the B-score result was “inactive”.
In the case of `CNC(=O)c1ccsc1NC(=O)c1ccc(S(=O)(=O)N2CCOCC2)cc1`, the B-score result was “inactive”.
With `CC1(C)CC(=O)C=C(N2CCCC2)C1`, the B-score entry was “inactive”.
With `CCOC(=O)N1CCN(C(=O)c2ccc(S(=O)(=O)Nc3cccc(C(F)(F)F)c3)cc2)CC1`, the B-score entry was “inactive”.
On to `CC[C@@]12C(=O)N(c3ccccc3)C(=O)N1[C@H](c1ccc(Br)cc1)[C@@H]1C(=O)N(C(C)(C)C)C(=O)[C@@H]12`, for which the B-score result was “inactive”.
`CCCCCCCC[n+]1cccc(C(=O)N2c3c(nc(N)[nH]c3=O)NC(C)C2C)c1` (configuration not stated): the B-score entry is “inactive”.
With `Cc1cc(C)cc(NS(=O)(=O)Cc2ccccc2)c1`, the B-score result is “inactive”.
As for `COc1cc(C(=O)Nc2oc(-c3ccccc3)c(-c3ccccc3)c2C#N)cc(OC)c1OC`, the B-score entry is “inactive”.
In the case of `Cc1noc(C)c1CSCC(=O)Nc1nc2ccc(Oc3ccccc3)cc2s1`, the B-score is 8 (active).
Next, `CSc1nc2ccc(S(=O)(=O)N3CCc4ccccc43)cc2s1`: “inactive”; `CC(C(=O)Nc1ccc(O)c(C(=O)O)c1)N1C(=O)/C(=C/c2cccs2)SC1=S` (configuration not stated): “inactive”.
Regarding `CSc1ccc(S(=O)(=O)N2CCC(C(=O)NCc3ccncc3)CC2)cc1`, the B-score entry was “inactive”.

Values taken from PubChem BioAssay AID2642 (Johns Hopkins Ion Channel Center, 2010).
